# Reference: publication PMC4336329 (PLoS ONE, 2015)
# About 14,000 (4.5%) of roughly 310,000 compounds showed an effect of 50% or more. Effects have a minus sign here. Only a selection was taken, and strong results are over-represented in it overall.
# Target: human ether-à-go-go-related gene (hERG) potassium channel (human, UniProt Q12809)
# Assay: primary screen, population patch clamp on CHO cells stably expressing hERG; higher = less effect of the substance
# 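Further: peak tail current of the secondary pulse compared with the same well before compound.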
# Chain of human ether-à-go-go-related gene (hERG) potassium channel (Q12809 whole entry, looked up): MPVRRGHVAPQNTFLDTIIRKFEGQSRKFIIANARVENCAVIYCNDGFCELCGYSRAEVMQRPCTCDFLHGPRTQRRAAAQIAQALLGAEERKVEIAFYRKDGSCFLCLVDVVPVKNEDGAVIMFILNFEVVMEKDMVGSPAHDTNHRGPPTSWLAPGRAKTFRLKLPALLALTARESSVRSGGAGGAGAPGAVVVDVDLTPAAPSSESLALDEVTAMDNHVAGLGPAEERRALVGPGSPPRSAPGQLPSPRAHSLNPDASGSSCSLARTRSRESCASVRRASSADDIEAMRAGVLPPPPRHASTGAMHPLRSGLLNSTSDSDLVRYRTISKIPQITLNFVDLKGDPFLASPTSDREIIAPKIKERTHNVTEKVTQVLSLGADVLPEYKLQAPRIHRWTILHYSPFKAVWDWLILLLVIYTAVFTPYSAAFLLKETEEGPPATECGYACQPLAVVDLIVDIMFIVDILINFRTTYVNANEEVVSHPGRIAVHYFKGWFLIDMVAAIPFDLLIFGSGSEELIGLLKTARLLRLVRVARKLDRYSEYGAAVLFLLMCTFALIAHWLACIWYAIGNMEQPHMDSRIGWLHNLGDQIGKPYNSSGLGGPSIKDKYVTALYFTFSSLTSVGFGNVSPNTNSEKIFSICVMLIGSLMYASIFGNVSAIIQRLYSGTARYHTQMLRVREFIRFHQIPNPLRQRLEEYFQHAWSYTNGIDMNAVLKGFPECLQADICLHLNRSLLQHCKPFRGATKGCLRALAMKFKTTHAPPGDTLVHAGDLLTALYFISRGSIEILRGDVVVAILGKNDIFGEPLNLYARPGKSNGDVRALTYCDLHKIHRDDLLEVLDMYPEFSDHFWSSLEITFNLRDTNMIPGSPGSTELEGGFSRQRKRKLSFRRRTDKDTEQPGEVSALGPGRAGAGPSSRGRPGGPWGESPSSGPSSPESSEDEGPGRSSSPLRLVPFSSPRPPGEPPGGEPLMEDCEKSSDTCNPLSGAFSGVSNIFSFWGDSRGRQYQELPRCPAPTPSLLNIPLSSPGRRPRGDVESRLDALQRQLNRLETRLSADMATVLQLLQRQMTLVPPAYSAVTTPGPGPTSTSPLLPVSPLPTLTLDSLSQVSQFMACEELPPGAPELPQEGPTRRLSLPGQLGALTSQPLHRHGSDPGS
row,SMILES,"hERG current change (%, negative = inhibition) at 10uM [%]"
1,Cc1noc(C)c1C(=O)NC(C)C1CCCO1 (stereo not drawn),3.08
2,O=C(CNc1n[nH]c(=O)[nH]c1=O)N/N=C/c1ccccc1,2.89
3,O=C(NCCN1CCOCC1)c1cc(-c2ccccc2Cl)nc2ccccc12,-15
4,CCCCN(CC)C(=O)C1CCC(CNS(=O)(=O)c2cccc3nsnc23)CC1 (stereo not drawn),-23.7
5,OC(CSc1ccc(F)cc1)CN1CCN(c2ccccc2)CC1 (stereo not drawn),-41.7
6,CCn1c(SCC(=O)Nc2ncc(C(F)(F)F)cc2Cl)nnc1-c1ccccc1,-12.6
7,COc1ccc(C)cc1Nc1n[n+](-c2ccccc2)c(-c2cc([N+](=O)[O-])cc(OC)c2O)s1.[Cl-],6.15
8,Cl.O=C(CN1CCCCCC1)N1c2ccccc2Sc2ccc(C(F)(F)F)cc21,-1.87
9,COc1cc(C(=O)N/N=C(\C)Cc2ccccc2)cc(OC)c1OC,9.1
10,Cc1ccccc1C(=O)NC(C(N)=O)P(=O)(OC(C)C)OC(C)C (stereo not drawn),-55.2
11,Cc1ccc(NC(=O)CCN2CCc3ccccc3C2)cc1.Cl,-60.8
12,COc1ccc(S(=O)(=O)N2CC(=O)Nc3ccccc32)cc1,-6.04
13,O=C(Nc1cccc(S(=O)(=O)N2CCCCC2)c1)c1ccc([N+](=O)[O-])o1,-51.4
14,CCCCN(CCCC)/C(N)=N/c1nc(C)cc(C)n1,-80.2
15,COCCn1c(=O)c2c(nc3n2CC(C)CN3CCc2ccccc2)n(C)c1=O (stereo not drawn),-56.6
16,O=[N+]([O-])c1ccc(NC(=S)N/C(=N/CS(=O)(=O)c2ccccc2)c2ccccc2)cc1,-25.1
17,CCOCCCn1c(=NC(C)=O)c(C(=O)OCC)cc2c(=O)n3ccccc3nc21,-22.9
18,O=C(NC1CCN(Cc2ccccc2)CC1)c1ccccc1,-33.3
19,COc1ccc(C(=O)N2CCN(CCNC(=O)C(=O)Nc3ccc(F)cc3)CC2)cc1,-69.6
20,CCOP(=O)(c1ccccc1)C1(O)CCCCC1 (stereo not drawn),-1.86

row,SMILES,"hERG current change (%, negative = inhibition) at 10uM [%]"
1,COc1ccc(CCC(=O)N2CCCc3ccccc32)cc1,6.02
2,CN1CCN(NS(=O)(=O)c2ccc(Cl)cc2)CC1,19.4
3,COc1ccccc1-c1nnc2sc(COc3ccccc3)nn12,-2.14
4,O=Cc1ccc(N2N=C(c3ccccc3)CC2c2ccccc2)cc1 (stereo not drawn),24.3
5,O=C(Oc1ccc2c3c(c(=O)oc2c1)CCC3)c1ccco1,-1.09
6,Cc1nc([N+](=O)[O-])c(SCC(N)=O)n1Cc1ccccc1,27.8
7,CCN1CCc2c(C#N)c(N3CCOCC3)nc(NCCO)c2C1,11.8
8,O=C(Nc1ccc(CN2CCOCC2)cc1)c1ccc(Br)cc1,3.54
9,CCc1cc(=O)oc2cc(C)cc(OCC(=O)N3CCC(C(=O)NC(C)C)(c4ccccc4)CC3)c12,-43.6
10,COc1cccc(SCc2noc(C(=O)NCCCN3CCOCC3)c2C(=O)NCCCN2CCOCC2)c1,-4.2
11,O=C(O)c1cc(N2C(=O)C3CC=CCC3C2=O)ccc1NCc1cccnc1 (stereo not drawn),15
12,CC(C)(C)NCC(O)COc1c(F)cc(Br)cc1F.Cl (stereo not drawn),-7.38
13,COc1ccc(C(=O)NCCc2cccc(Cl)c2)cc1OC1CCN(C(C)=O)CC1,-16.1
14,CCC(c1nnnn1Cc1cccs1)N1CCN(C2CCCC2)CC1.Cl (stereo not drawn),-22.3
15,COC(=O)c1ccc2c(c1)C(=O)/C(=C/c1ccc(O)cc1)O2,18.2
16,COc1ccc(/C=C/C(=O)OCC(=O)c2ccc3c(c2)NC(=O)CO3)c(OC)c1,1.6
17,O=C(c1cnc2n(c1=O)CCS2)N1CCN(c2ccc([N+](=O)[O-])cc2)CC1,-63
18,O=C(CNC(=O)c1ccc(Br)o1)NNC(=O)c1ccc(Br)cc1,-35.6
19,CC(=O)Nc1ccc(S(=O)(=O)N2CCC(C(=O)N[C@@H](C)C(=O)NC3CCCC3)CC2)cc1,35.3
20,COCCNc1nc(-c2ccc(OC)cc2)c(-c2ccc(OC)cc2)s1,15.3

row,SMILES,"hERG current change (%, negative = inhibition) at 10uM [%]"
1,CCN(CC(=O)NCc1ccc(F)cc1)C(=O)C1CCN(C(=O)Nc2ccccc2)CC1,-7.79
2,O=C(CC1C(=O)NCCN1Cc1ccc(F)cc1)NCCN1CCCc2ccccc21 (stereo not drawn),-66.1
3,O=C1c2ccccc2C(=O)c2c1cccc2N1CCN(Cc2ccccc2)CC1,-56.9
4,COc1cc(COCC(O)CN2CCCCC2C)cc(OC)c1OC.Cl (stereo not drawn),20.6
5,CC(C)N(CC#CC(O)(c1ccccc1)c1ccccc1)C(C)C,-70.4
6,O=C(CN(Cc1ccc(Cl)cc1)C(=O)c1csnn1)NCc1ccccc1,-56.7
7,CCN(CC(=O)Nc1ccc(C(=O)OC)cc1)C1CCCCC1,-1.85
8,COc1ccc(CCNC(C)CCc2ccc(OC)cc2)cc1 (stereo not drawn),-13
9,COC(=O)c1c(C)oc(C)c1S(=O)(=O)N1CCCCC1,9.1
10,CSc1ccc(/C=N/NC(=O)CN2CCN(Cc3ccccc3Cl)CC2)cc1,-37.5
11,Cc1cc(NC(=O)CSc2nc3c(sc4ccccc43)c(=O)n2CCc2ccccc2)n[nH]1,-19.6
12,O=C(NNC(=O)C1COc2ccccc2O1)c1cccc([N+](=O)[O-])c1 (stereo not drawn),-7.35
13,O=C(NC1CCCCC1)C1CCCN1S(=O)(=O)c1ccc(F)cc1 (stereo not drawn),-0.938
14,C/C(=N/NC(=O)c1ccco1)c1cccc(NC(=O)c2ccc(C)s2)c1,1.1
15,OC(CN=c1sc2ccccc2n1CC(O)COc1ccccc1)COc1ccccc1 (stereo not drawn),-1.46
16,CC(=O)Nc1ccc(S(=O)(=O)Nc2ccc3c(c2)OCCO3)cc1Cl,15.5
17,CC1CN(S(=O)(=O)c2cccc(C(=O)NCCCn3ccnc3)c2)CC(C)O1.Cl (stereo not drawn),6.18
18,Cc1ccc(C)c(N2CCN(S(=O)(=O)c3ccc4c(c3)C(C)(C)C(=O)N4C)CC2)c1,3.88
19,CS(=O)(=O)N1CCN(c2nc3ccc(Cl)cc3s2)CC1,5.72
20,CC(=O)c1sc2nc(-c3ccc(C)cc3)c3c(c2c1N)CCCC3,2.68
